Compounds with a hit are over-represented: about 6.8% of the library has one in this group of screens.
C diff HTS – blocks growth of Clostridium difficile | Clostridium difficile clinical isolate growth, OD600, 24 h; active compounds read low | growth activity, negative = inhibition, % at 16 µg/mL (by protocol) | actives 0.25% (n = 86,000) | AID 1259249;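 active = mean growth activity at or below -80% and every replicate also at or below -80%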
Pf Dd2 inh – inhibitors of Plasmodium falciparum Dd2 growth; P. falciparum Dd2 growth, SYBR Green, 72 h; active compounds read low; activity change, % at 10 µM; actives 2.3% (n = 94,000); AID 1159554; in the data active = activity change below about -80%
Tcruzi prolif – blocks T. cruzi growth in NIH3T3 culture | T. cruzi beta-gal in NIH3T3, GalScreen luminescence, 90 h | actives 5.9% (n = 77,000) | inhibition, % at 8.34 µM | AID 624255;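 active = mean inhibition above about 93%, with at least 55% of replicates each passing it, limit read from the data, passing the limit was not always enough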
Hits are given with their value; . = inactive; / = no result given; ! = not active in a repeat.

SMILES | C diff HTS | Pf Dd2 inh | Tcruzi prolif
CNC[C@H]1OCc2cnnn2CCCC(=O)N([C@@H](C)CO)C[C@@H]1C | . | . | .
COCC(=O)N1[C@@H]2c3ccc(-c4ccccc4)c(=O)n3C[C@H]1[C@H](CO)[C@H]2C(=O)NCc1ccccn1 | . | / | .
Cc1ccccc1-c1ccc([C@H]2[C@@H](CO)N3CCCCN(C(=O)Nc4ccccc4)C[C@@H]23)cc1 | . | . | .
C[C@@H]1CN([C@H](C)CO)C(=O)c2cc(NC(=O)Nc3ccccc3)ccc2O[C@@H](C)CCCCO[C@@H]1CN(C)S(=O)(=O)c1ccc(Cl)cc1 | / | -86.4 | .
C[C@H]1CN([C@@H](C)CO)C(=O)c2cc(-c3ccc(F)cc3)cnc2O[C@H]1CN(C)C(=O)c1ccncc1 | / | . | .
CCNC(=O)C[C@@H]1CC[C@H](NS(=O)(=O)c2ccc(C)cc2)[C@H](CO)O1 | . | . | .
CCS(=O)(=O)N1[C@H](CO)[C@H](c2ccc(C#Cc3ccccc3F)cc2)[C@@H]1C#N | . | . | .
Cc1ccc(S(=O)(=O)N(C)C[C@H]2OCCCC[C@H](C)Oc3ccc(NC(=O)Nc4cccc5ccccc45)cc3C(=O)N([C@@H](C)CO)C[C@H]2C)cc1 | . | -82 | /
O=C(C[C@@H]1C[C@@H]2c3cc(NC(=O)NC4CCCC4)ccc3O[C@@H]2[C@H](CO)O1)NCc1ccncc1 | . | . | .
C[C@H](CO)N1C[C@H](C)[C@H](CN(C)C(=O)Nc2cccc3ccccc23)Oc2ccc(NC(=O)Cn3cnnn3)cc2CC1=O | . | . | .
C[C@H]1CN([C@@H](C)CO)C(=O)c2cccc(NS(=O)(=O)c3ccc(F)cc3)c2O[C@H]1CN(C)Cc1ccc(C(=O)Nc2ccccc2N)cc1 | . | -88 | /
C[C@@H]1CCCCO[C@H](CN(C)Cc2ccc(C(F)(F)F)cc2)[C@H](C)CN([C@@H](C)CO)C(=O)c2cc(NC(=O)Cc3ccccc3)ccc2O1 | / | . | .
CS(=O)(=O)N1[C@H](C#N)[C@@H](c2ccc(C#CC3CCCCC3)cc2)[C@@H]1CO | . | . | .
CO[C@H]1CN(C)C(=O)c2ccc(NC(=O)CC(F)(F)F)cc2OC[C@H](C)N(C(=O)C2CCOCC2)C[C@@H]1C | . | . | /
C/C=C/c1ccc([C@H]2[C@@H](CO)N(C(=O)CC)[C@@H]2CNCC2CCCC2)cc1 | . | . | /
C[C@@H]1CN([C@@H](C)CO)C(=O)c2cc(-c3cccnc3)cnc2O[C@H]1CN(C)C(=O)Cc1cccnc1 | . | . | .
CCc1cnc(N2[C@H](C#N)[C@H](c3ccc(C4=CCCCC4)cc3)[C@H]2CO)s1 | . | . | .
C[C@@H]1CN([C@H](C)CO)C(=O)c2cc(NC(=O)C3CCCCC3)ccc2O[C@@H](C)CCCCO[C@H]1CN(C)Cc1ccccc1 | . | . | .
COc1ccc2c3c([nH]c2c1)[C@@H](CO)N(C(=O)c1ccncc1)CC31CCN(C(=O)C2CCC2)CC1 | . | . | /
C[C@@H]1CCCCO[C@@H](CN(C)C(=O)Nc2ccc(F)cc2)[C@@H](C)CN([C@H](C)CO)C(=O)c2cc(NC(=O)C3CCCCC3)ccc2O1 | . | . | .
COc1ccc(S(=O)(=O)N(C)C[C@@H]2OCCCC[C@H](C)Oc3ccc(NC(=O)Nc4cccc5ccccc45)cc3C(=O)N([C@@H](C)CO)C[C@H]2C)cc1 | . | -89 | .
C[C@@H]1CN([C@H](C)CO)S(=O)(=O)c2ccc(-c3ccncc3)cc2O[C@H]1CN(C)Cc1ccc(Oc2ccccc2)cc1 | . | -87 | .
C[C@@H]1CN([C@H](C)CO)C(=O)c2cc(NC(=O)Nc3ccccc3)ccc2O[C@@H](C)CCCCO[C@H]1CN(C)S(=O)(=O)c1ccc(Cl)cc1 | / | -81.3 | .
C[C@@H]1CCCCO[C@@H](CN(C)S(=O)(=O)c2ccccc2)[C@H](C)CN([C@H](C)CO)C(=O)c2cc(NC(=O)Nc3ccccc3)ccc2O1 | / | . | .
CC(=O)N1[C@H](CN(C(=O)c2ccc(F)cc2)C(C)C)[C@@H](c2ccccc2)[C@@H]1CO | . | . | .
SMILES | C diff HTS | Pf Dd2 inh | Tcruzi prolif
CO[C@H]1CN(C)C(=O)c2cc(NC(=O)c3nc4ccccc4s3)ccc2OC[C@@H](C)NC[C@@H]1C | / | -87 | .
COc1ccc(S(=O)(=O)N(C)C[C@@H]2OCCCC[C@@H](C)Oc3ccc(NS(=O)(=O)c4ccc(Cl)cc4)cc3C(=O)N([C@@H](C)CO)C[C@@H]2C)cc1 | . | . | /
COc1ccccc1C#Cc1ccc([C@@H]2[C@H](C#N)N(C(=O)C3CCCC3)[C@H]2CO)cc1 | . | . | /
COc1ccc(CN2CC3(CN(C(=O)c4ccccc4)C3)c3c([nH]c4cc(OC)ccc34)[C@@H]2CO)cc1 | . | . | /
O=C(C[C@H]1CC[C@H](NC(=O)C2CCOCC2)[C@H](CO)O1)Nc1nccs1 | / | . | .
C[C@H](CO)N1C[C@H](C)[C@@H](CN(C)C(=O)Nc2ccc(C(F)(F)F)cc2)OCCCC[C@H](C)Oc2ccc(NC(=O)Nc3ccc(F)cc3)cc2C1=O | . | . | 119
CC(C)CC#Cc1cnc2c(c1)C(=O)N([C@@H](C)CO)C[C@@H](C)[C@H](CN(C)C(=O)c1ccc(F)cc1)O2 | . | . | .
CN(C)C(=O)c1ccc(-c2ccc3c(c2)[C@H]2[C@H](CCN2C(=O)C2CCOCC2)[C@H](CO)N3C)cc1 | . | . | .
C[C@@H]1CN([C@@H](C)CO)C(=O)c2c(c3ccccc3n2C)-c2ccccc2CO[C@@H]1CN(C)Cc1ccc(F)cc1 | . | . | /
C[C@@H]1CN([C@@H](C)CO)C(=O)c2cc(NC(=O)Nc3ccccc3)ccc2O[C@@H]1CN(C)C(=O)Nc1cccc2ccccc12 | . | -91 | .
COc1ccc(S(=O)(=O)Nc2ccc3c(c2)C(=O)N([C@@H](C)CO)C[C@H](C)[C@H](CN(C)C(=O)Nc2ccc(C(F)(F)F)cc2)OCCCC[C@@H](C)O3)cc1 | . | -84 | .
C[C@@H]1CCCCO[C@@H](CN(C)Cc2ccc(C(=O)Nc3ccccc3N)cc2)[C@@H](C)CN([C@H](C)CO)C(=O)c2cc(NC(=O)Nc3ccc(F)cc3)ccc2O1 | . | -87 | /
COc1ccc2c3c([nH]c2c1)[C@@H](CO)N(C(=O)C1CCC1)CC31CCN(Cc2nccs2)CC1 | . | . | /
COc1ccc(S(=O)(=O)N(C)C[C@H]2OCCCC[C@@H](C)Oc3ccc(NC(=O)Nc4cccc5ccccc45)cc3C(=O)N([C@@H](C)CO)C[C@@H]2C)cc1 | . | . | .
CO[C@@H]1CN(C)C(=O)c2cc(NC(=O)c3nc4ccccc4s3)ccc2OC[C@@H](C)N(Cc2ccncc2)C[C@H]1C | . | -87 | .
O=C(Nc1ccccc1Cl)N1[C@@H]2CNC[C@H]1C2c1ccc(/C=C/c2ccccc2)cc1 (stereo partly specified) | . | . | /
O=C(C[C@H]1C=C[C@H](NC(=O)c2cccc(F)c2)[C@@H](CO)O1)Nc1nccs1 | / | . | .

High-throughput results deposited in PubChem by Broad Institute.
